Shiga toxin inh = A qHTS for Small Molecule Inhibitors of Shiga Toxin; Vero cells, Shiga toxin protein synthesis inhibition reporter; inhibition, % at 38.7 µM; hit rate 9.2% among 290,000; AID 2315, 2010; in the data active = inhibition mostly above about 28%, no sharp cut-off; inactive = mostly below about 43%; note: 0% is about no effect
CHX counter-1 = Cycloheximide Counterscreen for Small Molecule Inhibitors of Shiga Toxin. max response, %. hit rate 12% among 300,000. cell reporter, cycloheximide protein synthesis inhibition counterscreen. AID 2314, 2010; in the data active = max response mostly above about 13%, no sharp cut-off; inactive = mostly below about 14%; note: read at 38.3 µM for the half of the compounds with a filed dose; 0% is about no effect
LmPK inh = qHTS Assay for Inhibitors of Leishmania Mexicana Pyruvate Kinase (LmPK). Q27686. purified LmPK, Kinase-Glo ATP luminescence, 1 h. Potency, µM (highest dose often 57.5 µM), without a hit: at the highest dose activity change, negative = inhibition, usual class: inhibitors. hit rate 0.37% among 290,000. AID 1721, 2009; note: potency is the fitted concentration of half-maximal effect; % is set by controls: 0 for no effect and ±100 for the full control effect
Target sequence (Q27686 whole entry, looked up): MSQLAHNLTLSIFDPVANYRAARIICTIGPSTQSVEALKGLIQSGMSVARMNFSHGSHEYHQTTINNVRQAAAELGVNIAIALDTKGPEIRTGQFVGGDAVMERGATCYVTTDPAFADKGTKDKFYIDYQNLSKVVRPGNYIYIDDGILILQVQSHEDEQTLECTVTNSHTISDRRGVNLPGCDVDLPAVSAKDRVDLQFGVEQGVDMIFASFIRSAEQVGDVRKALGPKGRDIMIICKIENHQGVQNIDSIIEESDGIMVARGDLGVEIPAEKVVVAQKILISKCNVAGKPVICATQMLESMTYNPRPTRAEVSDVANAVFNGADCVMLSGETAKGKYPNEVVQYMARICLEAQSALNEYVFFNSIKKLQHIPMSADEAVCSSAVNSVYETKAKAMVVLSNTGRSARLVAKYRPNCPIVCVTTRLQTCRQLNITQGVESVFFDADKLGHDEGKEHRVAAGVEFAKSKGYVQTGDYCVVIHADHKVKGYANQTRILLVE
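Purified LmPK (0.1 nM) with 0.5 mM PEP and 0.1 mM ADP in imidazole buffer pH 7.2 with MgCl2/KCl, 1 h at room temperature. ATP formed was read by luciferase luminescence and normalized to no-enzyme and uninhibited controls.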
Sm TGR inh = qHTS Assay for the Inhibitors of Schistosoma Mansoni Peroxiredoxins | purified TGR, DTNB reduction, TNB absorbance 405 nm | Potency, µM (titrated, usually from 114 µM), for inactives: top-dose activity change, negative = inhibition, hits mostly inhibitors | hit rate 3% among 360,000; note: potency is the fitted concentration of half-maximal effect; % is set by controls: 0 for no effect and ±100 for the full control effect; nearly all actives have a fitted effect of over 60% in size
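Kinetic colorimetric format: TGR-catalysed, NADPH-driven DTNB reduction monitored via TNB absorbance. Enzyme dispensed at 20 nM; compound exposure 15 min at room temperature before reaction start.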
TbPYK inhibitor = qHTS of Trypanosoma Brucei Inhibitors | pyruvate kinase (Trypanosoma brucei), Q57TT1 | TbPYK enzyme, Kinase-Glo Plus ATP luminescence, 45 min | AID 624173, 2012 | Potency, µM (top dose mostly 76.8 µM), inactives show at the top dose activity, negative = inhibition, most hits filed as inhibitors | hit rate 0.12% among 410,000; note: potency is the fitted concentration of half-maximal effect; % is set by controls: 0 for no effect and ±100 for the full control effect; nearly all actives have a fitted effect of over 50% in size
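Enzyme and substrate buffer are dispensed first and compound is pin-transferred. ADP at 130 uM final then starts the reaction, which runs 45 min at room temperature. Detection reagent is added for 10 min before luminescence is imaged.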
FBPA Giardia inh = qHTS Assay for Inhibitors of Fructose-1,6-bisphosphate Aldolase from Giardia Lamblia; A8B2U2; purified Giardia FBPA; Potency, µM (top dose mostly 59.6 µM), inactives show top-dose activity, negative = inhibition, most hits filed as inhibitors; hit rate 0.71% among 290,000; note: potency is the fitted concentration of half-maximal effect; % is set by controls: 0 for no effect and ±100 for the full control effect; nearly all actives have a fitted effect of over 55% in size
Target sequence (A8B2U2 whole entry, looked up): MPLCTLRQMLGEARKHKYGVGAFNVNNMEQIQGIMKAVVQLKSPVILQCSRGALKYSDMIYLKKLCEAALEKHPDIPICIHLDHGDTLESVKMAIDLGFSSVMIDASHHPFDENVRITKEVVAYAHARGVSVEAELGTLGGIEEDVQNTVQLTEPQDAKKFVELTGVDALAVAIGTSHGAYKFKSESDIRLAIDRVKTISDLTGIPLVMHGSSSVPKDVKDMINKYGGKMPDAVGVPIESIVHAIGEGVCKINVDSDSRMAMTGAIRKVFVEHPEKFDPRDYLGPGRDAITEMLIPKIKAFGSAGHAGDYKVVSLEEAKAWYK
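40 nM FBPA preincubated 10 min at RT with compound (up to 57.5 uM final), then substrate plus GAPDH/TPI/NAD/arsenate coupling and diaphorase/resazurin added. Fluorescence read after 20 min at RT, 525/598 nm.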
CHX counter-2 = Cycloheximide Counterscreen for Small Molecule Inhibitors of Shiga Toxin (Confirmatory). hit rate 3% among 510. shares compounds with Shiga toxin inh. Potency, µM (highest dose often 38.3 µM), for inactives: at the highest dose activity (activation), hits mostly activators. Cycloheximide counterscreen, protein synthesis reporter, Shiga toxin assay; calls by dose curve; note: potency is the fitted concentration of half-maximal effect; 0% is about no effect
* hit, by the source's call; ? = inconclusive; nt = no result shown; ! = repeats disagree; [ ] = another dose, or the depositor's remark. The full list was thinned out, with hits kept by preference. Unless noted, calls come from the whole dose curve; as a rule, active = well fitted curve in the direction sought with a large enough effect; inconclusive = small, poorly fitted or top-dose-only effect, or another doubt; inactive = no such curve, though single readings can be large; an effect the other way counts as inactive or inconclusive.

SMILES | Shiga toxin inh | CHX counter-1 | LmPK inh | Sm TGR inh | TbPYK inhibitor | FBPA Giardia inh | CHX counter-2
Cc1ccc(CN(C(=O)c2ccc(OCC(C)C)cc2)c2ccccn2)o1 | nt | nt | nt | -4.4% | 0.8% | nt | nt
COc1ccc(OCc2nnc(SCC(=O)NCc3ccco3)o2)cc1 | -8.6 | -1.8 | -4.7% | 0.6% | -3.6% | -4.0% | nt
CCn1c(O)c(C2=NCCCC2)c2ccccc21 | 125.0* | -1.4 | -5.5% | -2.4% | 2.9% | -2.5% | 1.5%
O=c1[nH]nc(CNc2ccc(C(F)(F)F)cc2)c2ccccc12 | 29.4* | 15.3 | 6.5% | -1.6% | -3.7% | -11.1% | ?
O=C1ON=C(c2ccccc2)/C1=C/c1ccc(OS(=O)(=O)c2ccccc2)cc1 | 28.8* | 7.6 | 4.1% | 8.91µM* | -24.1% | 0.8% | 0.0%
O=C(Cc1cccs1)Nc1nc(-c2ccc(F)c(F)c2)cs1 | 44.4* | 11.1 | -6.3% | -9.3% | -21.6% | 7.1% | 4.0%
O=c1[nH]nc(Cc2ncc(C(F)(F)F)cc2Cl)c2ccccc12 | -2.2 | -6.3 | 0.6% | 8.4% | 0.8% | -0.2% | nt
CCC(C)c1cc([N+](=O)[O-])cc([N+](=O)[O-])c1OC(C)=O (stereo not drawn) | 25.0* | 7.5 | nt | nt | nt | 3.8% | 1.3%
CCOC(=O)OCC1OC(CCc2ccccc2)CCC1Oc1ccc(OC)cc1 (stereo not drawn) | nt | nt | nt | nt | nt | 1.2%[12.9 µM] | nt
C=C(N(C)C)[C@]1(C)C[C@H]1[C@H](NC(=O)CNC(=O)OCc1ccccc1)c1ccccc1 | nt | nt | nt | nt | nt | 8.8% | nt
O=C(Cn1cc(SCc2ccc(F)cc2)c2ccccc21)N1CCCCCC1 | nt | nt | nt | 2.7% | -7.3% | nt | nt
Cc1cc(C(=O)CS(=O)(=O)c2ccc(F)cc2)cc(C)c1O | 34.2* | 10.1 | 10.7% | 14.1µM* | -7.8% | -7.4% | ?
CCOC(=O)c1[nH]c2c(c1-c1ccccc1)C(=O)CC(c1ccc(OCC)cc1)C2 (stereo not drawn) | -14.0 | -2.0 | 0.1% | -0.2% | 0.5% | 5.3% | nt
CCCCC1(C)Nc2ccccc2-c2nc3ccccc3n21 (stereo not drawn) | 83.7* | 13.4 | -6.3% | 2.4% | -7.0% | -7.7% | 22.5µM*
COCCn1cnc2c1c(=O)n(CC(=O)Nc1cc(C)on1)c(=O)n2Cc1ccccc1 | -18.5 | -2.2 | -3.1% | 10.1% | -6.9% | 2.2% | nt
CC(OC(=O)c1ccc2c(=O)n3c(nc2c1)CCC3)C(N)=O (stereo not drawn) | 51.2* | 10.9 | 4.3% | -2.0% | -5.6% | 9.5% | 1.4%
CCN(CCn1cccn1)Cc1nc(-c2ccccc2)no1 | 34.5* | 7.4 | -1.0% | -2.6% | -2.6% | -3.2% | 3.8%
CCN1CCN(CCCNC(=O)Cn2c(-c3cccs3)cc3cc(F)ccc32)CC1 | nt | nt | nt | -24.1% | 1.2% | nt | nt
CCCc1cc(=O)oc2cc(C)cc(OC(C)C(=O)NCc3ccccn3)c12 (stereo not drawn) | -4.1 | -2.6 | 0.9% | -2.8% | 0.0% | nt | nt
CC(Oc1ccc(F)cc1Br)c1nc2ccccc2c(=O)[nH]1 (stereo not drawn) | 71.0* | -1.7 | 0.4% | 4.6% | 53.0% | -7.6% | ?
Cc1cc(=O)n2[nH]c(SCc3ccccc3Cl)nc2n1 | -5.4 | -2.4 | 2.9% | 70.7% | 2.7% | -26.6% | nt
N#Cc1c(NC(=O)CSc2nnc(-c3ccncc3)n2CC2CCCO2)sc2c1CCCC2 (stereo not drawn) | -9.3 | -5.2 | -2.0% | -0.1% | -9.0% | -3.7% | nt
CC(=O)Nc1ccc(Oc2ccc(-c3noc(C)n3)cc2)cc1 | 81.8* | 12.1 | -0.5% | -2.1% | -3.3% | 12.5% | -0.3%
Cc1cc(C(=O)N/N=C2\CCCC(=O)C2)c(C)o1 | nt | nt | nt | -5.3% | -5.6% | nt | nt
Cc1cc(C)nc(Sc2ccc3nnnn3n2)n1 | 30.7* | 10.4 | -0.9% | 6.1% | -3.4% | 5.6% | 9.3%
SMILES | Shiga toxin inh | CHX counter-1 | LmPK inh | Sm TGR inh | TbPYK inhibitor | FBPA Giardia inh | CHX counter-2
Cc1cc(NC(=O)/C=C/c2ccc(Br)cc2)no1 | 56.5* | 6.6 | -5.0% | -13.0% | -5.3% | -1.5% | ?
CC(C)(C)NC(=O)c1ccc(COc2ccccc2Br)o1 | 34.4* | 7.8 | 5.7% | -8.9% | 0.1% | 1.5% | 1.0%
CCOC(=O)c1c(C2COc3ccccc3O2)csc1NC(=O)c1ccco1 (stereo not drawn) | 25.8* | -1.2 | 0.6% | 0.0% | -28.2% | -4.6% | -4.1%
CN(C)S(=O)(=O)c1ccc(C(=O)NCCSc2c(-c3ccccc3)[nH]c3ccccc23)cc1 | nt | nt | nt | 0.3% | -5.3% | nt | nt
COc1cc2c(c(OC)c1OC)-c1c(cc(OC)c(OC)c1OC)C[C@](C)(O)[C@@H](C)C2 | 48.7* | 1.5 | -1.8% | 18.2% | 1.3% | 2.1% | -1.0%
CNC(=O)c1cccn(Cc2ccc(C(F)(F)F)cc2)c1=O | 26.3* | 6.1 | -0.9% | 22.0% | -0.8% | 2.2% | -3.0%
COc1ccccc1C(=O)Nc1ccc(S(=O)(=O)Nc2nc(C)cc(C)n2)cc1 | nt | nt | nt | -1.1% | -1.8% | nt | nt
COc1cccc(Oc2ccc(N)cn2)c1 | 29.0* | 8.9 | 5.5% | -27.7% | 1.5% | 25.1% | 1.5%
Cc1cccc(OCCCC(=O)Nc2nccs2)c1C | 28.7* | 6.8 | 3.7% | 9.0% | -2.4% | 0.1% | -2.3%
CCOc1ccc(-c2nc(SCC(=O)c3ccccc3)n[nH]2)cc1 | nt | nt | nt | -2.9% | -17.5% | nt | nt
COc1ccc(N2CCN(c3ncnc4c3cnn4-c3ccc(F)cc3)CC2)cc1 | nt | nt | nt | 3.6% | -11.7% | nt | nt
Cc1c(NC(=O)c2cccs2)cccc1NC(=O)c1cccs1 | 1.6 | -2.1 | -1.5% | 0.0% | -12.7% | nt | nt
Cc1ccc(O)c(CNc2cccc(C)n2)c1 | 24.1 | 11.5 | -6.6% | 2.4% | -4.2% | 9.1% | nt
Cc1ccc2c(c1C)NC(C(=O)O)C1CC=CC21 (stereo not drawn) | 110.3*! | 4.6 | -7.1% | 2.51µM* | ? | -25.7% | -2.5%
O=C(NCc1ccco1)Nc1cccc(-c2ccccc2)c1 | nt | nt | nt | nt | 4.9% | nt | nt
CC(CCc1ccco1)N(C)S(=O)(=O)c1csc(C(N)=O)c1 (stereo not drawn) | 3.5 | 0.3 | 0.7% | -8.5% | -5.3% | nt | nt
COC(=O)c1ccc(-c2ncc(-c3cccc4ccccc34)o2)cc1 | 33.9* | 1.7 | 4.5% | 0.3% | 3.9% | -1.0% | 10µM*
CSc1ccccc1OCc1cc(C(=O)NCC(C)(C)N2CCOCC2)no1 | 54.5 | 7.5 | -2.9% | -8.6% | 2.5% | -0.6% | nt
S=C(NCc1ccccn1)Nc1ccc(Cl)c(Cl)c1 | 15.8 | 27.9 | 4.0% | 1.2% | 5.5% | -8.9% | nt

Screening data (PubChem BioAssay)
